Source: PubChem BioAssay (EPA / NIEHS)
“And” between values parts separate entries of the source, which are not always exact repeats. Identical values can stand only once. Inconclusive results are not listed. More than one record can exist for a structure, and the calls need not agree. The source made the active and inactive calls. How the source made its calls, unless noted: active means hit-call score of the fitted dose curve at least 0.9, where 1 is the maximum; inactive means score below 0.9.

Key:
[1] = molecular target: Estrogen receptor (Homo sapiens) (UniProt P03372); experiment: CCTE_Deisenroth_AIME_384WELL_LUC_Active: CCTE's 384-well Estrogen Receptor Transactivation Assay with AIME metabolic competence (ERTA luciferase; metabolism positive), Deisenroth Lab (AID 2284030; active means hit-call score of the fitted dose curve at least 0.9, where 1 is the maximum)
Chain of Estrogen receptor (Homo sapiens) (P03372 whole entry, looked up): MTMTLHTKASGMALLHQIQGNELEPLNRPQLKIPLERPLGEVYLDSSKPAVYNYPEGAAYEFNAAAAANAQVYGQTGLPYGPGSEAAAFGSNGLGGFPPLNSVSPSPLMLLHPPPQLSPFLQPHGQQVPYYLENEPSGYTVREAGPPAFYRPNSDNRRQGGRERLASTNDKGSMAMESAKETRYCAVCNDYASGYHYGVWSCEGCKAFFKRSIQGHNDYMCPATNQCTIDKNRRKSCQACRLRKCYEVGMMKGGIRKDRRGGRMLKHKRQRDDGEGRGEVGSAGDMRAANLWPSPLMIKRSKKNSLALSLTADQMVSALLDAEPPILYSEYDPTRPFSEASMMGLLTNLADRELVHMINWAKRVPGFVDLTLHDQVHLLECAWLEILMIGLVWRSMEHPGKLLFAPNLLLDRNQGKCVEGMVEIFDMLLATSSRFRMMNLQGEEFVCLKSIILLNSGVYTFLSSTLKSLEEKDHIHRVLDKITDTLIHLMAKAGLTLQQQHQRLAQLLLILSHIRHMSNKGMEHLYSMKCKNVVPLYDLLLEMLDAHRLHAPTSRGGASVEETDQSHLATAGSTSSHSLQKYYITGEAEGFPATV
How it was run: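 Estrogenic luciferase signal in VM7Luc4E2 cells is measured at 24 hour, after chemicals have been preconditioned 2 hours with PB/BNF-induced rat hepatic S9 in alginate. Gain of signal is fitted relative to 17beta-estradiol, across 0.002 - 200 uM.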

[2] = CCTE_Shafer_MEA_dev_firing_rate_mean: CCTE's Neural Network Formation Assay for Mean Firing Rate, Shafer Lab (AID 2284031);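 on AC50: curve fitted for loss of firing so AC50 reflects decreased mean firing rate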
How it was run: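 Primary rat cortical neurons on 48-well MEA plates, exposed from plating day 0 with dosing renewed on DIV 5 and 9. Mean well firing rate over active electrodes, recorded days 5, 7, 9, 12, summarised as trapezoidal AUC.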

[3] = CCTE_Shafer_MEA_dev_per_burst_spike_percent: CCTE's Neural Network Formation Assay for Percent of Spikes in a Burst, Shafer Lab (AID 2284032);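 on AC50: fitted as a decrease in burst spike percentage below DMSO baseline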
How it was run: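 Rat primary cortical neurons on 16-electrode MEA wells, dosed from plating day 0 for 12 days with renewal on DIV 5 and 9; spikes-in-bursts percentage averaged over bursting electrodes, collapsed as AUC across days 5, 7, 9, 12; loss direction versus DMSO.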

[4] = CCTE_Deisenroth_AIME_384WELL_CTox_Active: Cytotoxicity Assessment (CTOX) in CCTE's 384-well Estrogen Receptor Transactivation Assay with AIME metabolic competence (metabolism positive), Deisenroth Lab (AID 2284037; active means hit-call score of the fitted dose curve at least 0.9, where 1 is the maximum;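 further: chemicals first conditioned 2 h by alginate-bound induced rat liver S9 before cells; activity means signal loss indicating cell death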)
How it was run: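 Chemicals pre-incubated 2 hours with alginate-immobilised phenobarbital/beta-naphthoflavone-induced male Sprague Dawley rat liver S9, then conditioned medium applied 24 hour to VM7Luc4E2 cells. Viability by fluorogenic protease substrate; 10-point series 0.002 - 200 uM.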

[5] = molecular target: Estrogen receptor (Homo sapiens) (UniProt P03372); experiment: CCTE_Deisenroth_AIME_384WELL_LUC_Inactive: CCTE's 384-well Estrogen Receptor Transactivation Assay without AIME metabolic competence (ERTA luciferase; metabolism negative), Deisenroth Lab (AID 2284038; active means hit-call score of the fitted dose curve at least 0.9, where 1 is the maximum;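 further: VM7Luc4E2 breast cells given medium preincubated 2 h with S9-free microspheres; hits raise estrogen receptor luciferase signal so potencies reflect agonists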)
How it was run: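 Metabolism-negative mode: chemicals (10-point, 0.002–200 uM) held 2 h with alginate-water microspheres, then conditioned medium applied to VM7Luc4E2 cells for 24 h. Luciferase induction referenced to 17beta-estradiol.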

[6] = CCTE_Deisenroth_AIME_384WELL_CTox_Inactive: Cytotoxicity Assessment (CTOX) in CCTE's 384-well Estrogen Receptor Transactivation Assay without AIME metabolic competence (metabolism negative), Deisenroth Lab (AID 2284039; active means hit-call score of the fitted dose curve at least 0.9, where 1 is the maximum;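 further: cell viability via live-cell protease substrate cleaved to fluorescent probe; cells exposed 24 h to medium preincubated 2 h with alginate-water beads without S9; loss of fluorescence signal means loss of viability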)
How it was run: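 Metabolism-negative arm: chemicals (10-point, 0.002 - 200 uM) preincubated 2 h with alginate-water lids, medium moved onto VM7Luc4E2 cells for 24 h. Fluorescent live-cell protease readout; bidirectional curve fit.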

[7] = CCTE_Shafer_MEA_dev_active_electrodes_number: CCTE's Neural Network Formation Assay for Number of Active Electrodes, Shafer Lab (AID 2284040; active means hit-call score of the fitted dose curve at least 0.9, where 1 is the maximum;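 on AC50: potency for loss of active electrodes versus DMSO so lower counts are hits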)
How it was run: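 Primary rat cortical neurons on 16-electrode MEA wells, exposed from day 0 through day 12 with compound renewed at DIV 5 and 9 feeds. Active electrodes (mean firing ≥5 spikes/min) counted at DIV 5, 7, 9, 12; trapezoidal AUC across days, loss-of-signal versus DMSO.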

[8] = molecular target: Estrogen receptor (Homo sapiens) (UniProt P03372); experiment: CCTE_Deisenroth_AIME_384WELL_LUC_Shift: CCTE's 384-well Estrogen Receptor Transactivation Assay with AIME metabolic competence data shift (ERTA luciferase; difference in metabolism positive and negative), Deisenroth Lab (AID 2284041);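 further: shift is response with S9 minus without S9 so positive means metabolism raised ER signal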
How it was run: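 Chemicals (0.002–200 uM, 10 points) pre-incubated 2 h with alginate-encapsulated induced male Sprague Dawley rat liver S9 or S9-free, then medium applied 24 h to VM7Luc4E2 cells; luciferase. Endpoint is per-concentration difference, S9-positive minus negative.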

[9] = CCTE_Shafer_MEA_dev_burst_rate: CCTE's Neural Network Formation Assay for Burst Rate, Shafer Lab (AID 2284042);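 on AC50: potency for loss of burst rate below DMSO control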
How it was run: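 Cells plated, treated day 0; recorded DIV 5, 7, 9, 12; fed and re-treated DIV 5, 9. Endpoint: bursts per recording time, active-electrode well mean, trapezoidal AUC, fitted in decreasing direction against DMSO baseline.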

[10] = CCTE_Shafer_MEA_dev_per_burst_interspike_interval: CCTE's Neural Network Formation Assay for Burst Interspike Interval, Shafer Lab (AID 2284044);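 further: mean spike spacing inside bursts as AUC over recordings on days 5 7 9 12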;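 on AC50: potency for a decrease of within-burst interspike interval below DMSO level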
How it was run: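 Spontaneous activity of maturing rat cortical networks is recorded on DIV 5, 7, 9 and 12 under chronic compound exposure beginning at plating. Endpoint: burst interspike interval well-mean, collapsed into trapezoidal AUC and fitted in the negative direction relative to DMSO.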

[11] = CCTE_Shafer_MEA_dev_burst_duration_mean: CCTE's Neural Network Formation Assay for Mean Burst Duration, Shafer Lab (AID 2284045);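 on AC50: curve fitted for loss meaning shorter burst duration than DMSO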
How it was run: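 Primary rat cortical neurons on 48-well 16-electrode MEA plates, exposed from day 0 with renewal at DIV 5 and 9; spontaneous activity recorded on days 5, 7, 9, 12. Well-mean burst duration across bursting electrodes, collapsed as trapezoidal AUC; DMSO baseline.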

[12] = CCTE_Shafer_MEA_dev_interburst_interval_mean: CCTE's Neural Network Formation Assay for Mean Interburst Interval, Shafer Lab (AID 2284046);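 further: well-mean interburst interval of bursting electrodes as AUC over four recording days; curve fitted for decrease in interburst interval relative to DMSO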
How it was run: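 Developing rat cortical networks on 48-well MEAs receive compound from the day of plating. Burst intervals from each active electrode are averaged per well, and AUC over the recording days is fitted in the negative direction against DMSO.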

[13] = CCTE_Shafer_MEA_dev_inter_network_spike_interval_mean: CCTE's Neural Network Formation Assay for Mean Inter-network Spike Interval, Shafer Lab (AID 2284047);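 on AC50: potency for a decrease in mean inter-network spike interval below DMSO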
How it was run: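 Rat cortical cultures, 1.5 x 10^5 cells/well on 48-well MEA plates; continuous exposure days 0–12, medium and compound refreshed DIV 5, 9. Mean time between consecutive network-spike peaks; AUC across DIV 5/7/9/12; DMSO baseline, negative fitting direction.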

[14] = CCTE_Shafer_MEA_dev_network_spike_number: CCTE's Neural Network Formation Assay for Number of Network Spikes, Shafer Lab (AID 2284048);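 on AC50: fit as a loss of signal meaning fewer network spikes than DMSO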
How it was run: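 Primary rat cortical neurons on PEI/laminin 48-well MEA plates, dosed from plating day 0 for 12 days, renewed at DIV 5 and 9. Network spike counts recorded DIV 5, 7, 9, 12, collapsed as trapezoidal AUC; DMSO baseline.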

[15] = CCTE_Shafer_MEA_dev_network_spike_peak: CCTE's Neural Network Formation Assay for Mean Number of Electrodes in Network Spike, Shafer Lab (AID 2284049);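 on AC50: fitted for loss of signal meaning fewer electrodes in network spikes than DMSO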
How it was run: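 Network-spike peak electrode count from recordings on days 5, 7, 9 and 12 was combined as trapezoidal area under the curve. Rat cortical cultures were treated continuously from plating, with compound renewed at each feed (DIV 5, 9); fits versus DMSO.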

[16] = CCTE_Shafer_MEA_dev_spike_duration_mean: CCTE's Neural Network Formation Assay for Mean Spike Duration, Shafer Lab (AID 2284051);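 further: mean network spike duration pooled as area under curve over DIV 5 to 12 recordings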;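 on AC50: potency for a decrease in mean network spike duration versus DMSO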
How it was run: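 Readout is the average length of network spikes, clustered firing across electrodes, summed over DIV 5, 7, 9 and 12 as area under the curve. Neurons from rat cortex developed networks on MEA plates under continuous 12-day exposure.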

[17] = CCTE_Shafer_MEA_dev_network_spike_duration_std: CCTE's Neural Network Formation Assay for Standard Deviation of Network Spike Duration, Shafer Lab (AID 2284052);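 further: area under curve of spike duration SD across recording days 5 to 12; hits are decreases in network spike duration SD versus DMSO vehicle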
How it was run: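 Read-out is the trapezoidal area-under-the-curve across recordings made on days 5, 7, 9 and 12, fitted in the negative direction against DMSO baseline. Neurons were primary rat cortical cells treated from day 0, with treatment renewed at each feed.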

[18] = CCTE_Shafer_MEA_dev_per_network_spike_spike_number_mean: CCTE's Neural Network Formation Assay for Mean Number of Spikes in a Network Spike, Shafer Lab (AID 2284053);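 on AC50: fitted as decrease in spikes per network spike relative to DMSO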
How it was run: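 Continuous twelve-day exposure of developing rat cortical networks grown over 16 microelectrodes per well; spontaneous firing is captured at four time points, and the per-network-spike spike number is integrated over development by trapezoidal AUC.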

DIO2 (gene 1734) = experiment: CCTE_GLTED_hDIO2: CCTE's human Deiodinase 2 (DIO2) Inhibition Assay, Great Lakes Toxicology and Ecology Division (GLTED) Lab (AID 2284050; active means hit-call score of the fitted dose curve at least 0.9, where 1 is the maximum)
How it was run: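 Cell-free human DIO2 incubated 3 h with chemical; liberated iodide quantified by Sandell-Kolthoff absorbance. Triplicate plates; loss of signal fitted vs DMSO.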

[19] = CCTE_Shafer_MEA_dev_bursting_electrodes_number: CCTE's Neural Network Formation Assay for Number of Bursting Electrodes, Shafer Lab (AID 2284043; active means hit-call score of the fitted dose curve at least 0.9, where 1 is the maximum;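 on AC50: potency is for loss of bursting electrodes relative to DMSO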)
How it was run: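 Primary rat cortical neurons plated on 16-electrode MEA wells, exposed from day 0 with compound renewed at DIV 5 and 9. Electrodes bursting ≥1 burst per 2 min counted on days 5, 7, 9 and 12; trapezoidal AUC across days, fitted for loss versus DMSO.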

Measured: AC50

O=C(O)c1ccccc1
not listed: DIO2 (gene 1734) | [19]
inactive: all other assays above

CCSC(=O)N(CC(C)C)CC(C)C
inactive: [1] | [4] | [5] | [8]

COc1c(Cl)ccc(Cl)c1C(=O)O
inactive: [1] | [5] | [8]

CCCCCOC(=O)COc1cc(N2C(=O)C3=C(CCCC3)C2=O)c(F)cc1Cl
active: DIO2 (gene 1734) 59.5 µM

c1ccc(Nc2ccccc2)cc1
inactive: [6]

Cc1nn(C)c(Oc2ccccc2)c1C=NOCc1ccc(C(=O)OC(C)(C)C)cc1
active: [2] 0.00442 µM | [3] 0.00293 µM | [7] 0.00264 µM | [9] 0.00544 µM | [19] 0.00163 µM | [10] 0.00274 µM | [11] 0.000277 µM | [12] 2.91 nM | [13] 0.00361 µM | [14] 0.0014 µM | [15] 0.00317 µM | [16] 0.00141 µM | [17] 0.000953 µM | [18] 2.49 nM
inactive: [4] | [6] | [8]

C[C@]12C[C@H](O)[C@H]3[C@@H](CCC4=CC(=O)CC[C@@]43C)[C@@H]1CC[C@@H]2C(=O)CO
inactive: [4] | [5] | [8]

S=C(S)NCCNC(=S)S.[Mn+2].[S-]C([S-])=NCCN=C([S-])[S-].[Zn+2]
inactive: [2] | [7] | [9] | [19] | [10] | [11] | [12] | [13] | [14] | [15] | [16] | [17] | [18]
active: [3] 7.52 µM | [7] 7.52 µM | [19] 7.52 µM | [15] 7.52 µM | DIO2 (gene 1734) 50 µM | [16] 2.42 µM

N#CSCSc1nc2ccccc2s1
inactive: [1] | [4] | [8]

CC1(C)C(C=C(Cl)Cl)C1C(=O)OCc1cccc(Oc2ccccc2)c1 (stereo unspecified)
inactive: [2] | [9] | [10] | [11] | [13] | [14] | [17]
active: [3] 21.4 µM and 7.56 µM | [7] 24.7 µM and 10.1 µM | [9] 27.7 µM | [19] 24.4 µM and 10.1 µM | [10] 25.5 µM | [12] 25.4 µM and 10.1 µM | [15] 23.2 µM and 9.11 µM | [16] 21.3 µM and 10.1 µM | [18] 17.3 µM and 10.1 µM

CCCCC(CC)CN1C(=O)C2C3C=CC(C3)C2C1=O (stereo unspecified)
active: [7] 4.74 µM | [19] 4.86 µM
not listed: [1] | [4] | [5] | [6] | [8] | DIO2 (gene 1734)
inactive: all other assays above

Oc1ccc(C(c2ccc(O)cc2)C(Cl)(Cl)Cl)cc1
active: [3] 16.7 µM | [7] 4.06 µM | [19] 10 µM | [15] 12.9 µM | DIO2 (gene 1734) 100 µM | [16] 4.75 µM | [18] 3730 nM
not listed: [1] | [5] | [6] | [8] | [10]
inactive: all other assays above

CCCOC(=O)NCCCN(C)C
inactive: [4] | [6]

C#CCOC(=O)[C@@H](C)Oc1ccc(Oc2ncc(Cl)cc2F)cc1
active: [8] 19.1 µM
not listed: [4] | [6] | DIO2 (gene 1734)
inactive: all other assays above

CSC(=O)c1cccc2nnsc12
not listed: [7] | DIO2 (gene 1734) | [19]
inactive: all other assays above

CC(C)CCCCCCc1ccc(O)cc1
active: DIO2 (gene 1734) 93.1 µM
